Records with an inconclusive call do not appear. Activity calls are given as the source filed them. The calls were made as follows, unless noted: active = hit-call score of the fitted dose curve at least 0.9, where 1 is the maximum; inactive = score below 0.9.
Legend:
[1] = target: Paired box protein Pax-6 (Homo sapiens) (UniProt P26367); assay: ATG_Pax6_CIS: Attagene CIS-FACTORIAL HepG2 Assay for human Paired Box 6 (PAX6) (AID 2282956); details: HepG2 CIS-FACTORIAL PAX6 reporter transcription, RNA readout; actives raise or lower the signal
How it was run: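 Values derive from bidirectional curve fitting of reporter mRNA signal relative to DMSO. HepG2 cells bearing transfected cis-regulated MRTUs were exposed for 24 h; transcripts were read by RT-PCR and capillary electrophoresis.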

[2] = ATG_PXRE_CIS: Attagene CIS-FACTORIAL HepG2 Assay for human Pregnane X Receptor Element (PXRE) (AID 2282957); details: HepG2 Attagene CIS-FACTORIAL PXRE reporter, mRNA; actives raise or lower the signal
How it was run: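 Bidirectional activity, baselined to DMSO, derived from reporter mRNA fluorescence (RT-PCR plus capillary electrophoresis) in HepG2 cells bearing cis-promoter reporter units, 24 h exposure.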

[3] = ATG_RORE_CIS: Attagene CIS-FACTORIAL HepG2 Assay for human RAR-related Orphan Receptor Element (RORE) (AID 2282959); details: HepG2 Attagene cis-factorial RORE reporter, mRNA; actives raise or lower the signal
How it was run: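 Readout: fluorescent reporter mRNA by RT-PCR plus capillary electrophoresis, 24 h after dosing transfected HepG2 cells. Endogenous transcription factor activity on a cis promoter element is measured. Gain or loss of signal fitted against DMSO.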

[4] = ATG_Sox_CIS: Attagene CIS-FACTORIAL HepG2 Assay for human SRY-box transcription factor (SOX) (AID 2282960); details: HepG2 Attagene cis-factorial SOX reporter, mRNA; actives raise or lower the signal
How it was run: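 Read-out: fluorescent RT-PCR products of SOX1-linked reporter transcripts resolved by capillary electrophoresis, fitted bidirectionally against DMSO. Transiently transfected HepG2 cells, 24 h after chemical exposure, endogenous transcription factor activity.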

[5] = ATG_SREBP_CIS: Attagene CIS-FACTORIAL HepG2 Assay for human Sterol Regulatory Element Binding (SREBP) (AID 2282962); details: HepG2 Attagene cis-factorial SREBP reporter, mRNA; actives raise or lower the signal
How it was run: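 Values derive from bidirectional curve fitting with DMSO as baseline. The underlying measurement is reporter mRNA from cis-element-regulated units in transiently transfected HepG2, quantified by RT-PCR and capillary electrophoresis after 24 h exposure.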

[6] = target: Signal transducer and activator of transcription 3 (Homo sapiens) (UniProt P40763); assay: ATG_STAT3_CIS: Attagene CIS-FACTORIAL HepG2 Assay for human Signal Transducer and Activator of Transcription 3 (STAT3) (AID 2282963); details: HepG2, Attagene cis-factorial STAT3 reporter transcription; actives raise or lower the signal
How it was run: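 Cis-factorial format: endogenous transcription factors in HepG2 drive transfected reporter units. After 24 h treatment, reporter RNA was reverse-transcribed, amplified, FAM-labelled and HpaI-digested before CE analysis; activity scored in both directions against DMSO.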

[7] = ATG_TA_CIS: Attagene CIS-FACTORIAL HepG2 Assay for human TA Basal Promoter (AID 2282964); details: HepG2 Attagene CIS-factorial TA basal promoter reporter; actives raise or lower the signal
How it was run: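 Transfected HepG2, 24 h compound exposure; RNA → RT-PCR → FAM primer extension → HpaI cut → CE fluorescence. Gain/loss-of-signal fitted against DMSO negative control. Background-control readout.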

[8] = ATG_TCF_b_cat_CIS: Attagene CIS-FACTORIAL HepG2 Assay for human T-Cell-Factor with beta-catenin (TCF/b-cat) (AID 2282965); details: HepG2 TCF/beta-catenin cis-reporter transcription, actives raise or lower the signal
How it was run: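 Endogenous TCF/LEF activity read as reporter transcript level via RT-PCR and capillary electrophoresis fluorescence in transfected HepG2, 24 h exposure; gain or loss of signal fitted against DMSO controls.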

[9] = ATG_TAL_CIS: Attagene CIS-FACTORIAL HepG2 Assay for human TAL Basal Promoter (AID 2282966); details: HepG2 Attagene cis-factorial TAL promoter reporter; actives raise or lower the signal;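 also: background control endpoint measuring basal TAL promoter reporter mRNA not a specific factor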
How it was run: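 Human hepatoma HepG2 cells, transfected with promoter-regulated reporter units, were treated 24 h. Reporter transcript levels, measured through RT-PCR and capillary electrophoresis, were fitted for gain or loss relative to DMSO.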

[10] = ATG_VDRE_CIS: Attagene CIS-FACTORIAL HepG2 Assay for human Vitamin D Receptor Element (VDRE) (AID 2282968); details: HepG2 VDRE cis-reporter transcription, actives raise or lower the signal
How it was run: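 Measures endogenous factor activity through cis-element-driven reporter transcripts in transiently transfected HepG2. Cells are treated 24 h; reporter mRNA is quantified by RT-PCR and capillary electrophoresis; fitting is bidirectional.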

[11] = target: X-box-binding protein 1 (Homo sapiens) (UniProt P17861); assay: ATG_Xbp1_CIS: Attagene CIS-FACTORIAL HepG2 Assay for human X-box Binding Protein 1 (XBP1) (AID 2282972); details: HepG2 XBP1 cis-element reporter, Attagene multiplex; actives raise or lower the signal
How it was run: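 Human hepatoma HepG2, cis-element reporter system, 24 h treatment; mRNA quantified by RT-PCR/CE fluorescence; fit relative to DMSO.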

[12] = ATG_GAL4_TRANS: Attagene TRANS-FACTORIAL HepG2 Assay for GAL4 (Internal Marker) (AID 2282976; active = hit-call score of the fitted dose curve at least 0.9, where 1 is the maximum); details: HepG2 Attagene TRANS GAL4 internal marker reporter
How it was run: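 Liver HepG2 line bearing multiplexed GAL4-UAS reporter constructs; 24 h chemical treatment. Transcripts were quantified as fluorescent fragments on capillary electrophoresis after RT-PCR and HpaI cut, with activity fitted upward from DMSO.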

[13] = target: Transcription factor Sp1 (Homo sapiens) (UniProt P08047); assay: ATG_Sp1_CIS: Attagene CIS-FACTORIAL HepG2 Assay for human Specificity Protein 1 (Sp1) (AID 2282961); details: HepG2 Sp1 cis-reporter transcription, actives raise or lower the signal
How it was run: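 Read-out: fluorescence of 6-FAM-labeled, HpaI-digested RT-PCR products separated by capillary electrophoresis. HepG2 cells carried transfected cis-element reporter units and were exposed to chemicals for 24 h; gain or loss of signal fitted relative to DMSO.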

[14] = ATG_TGFb_CIS: Attagene CIS-FACTORIAL HepG2 Assay for human Transforming Growth Factor (TGF) (AID 2282967); details: HepG2 Attagene CIS TGFb reporter, mRNA transcription; actives raise or lower the signal
How it was run: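 Readout: fluorescently labeled reporter cDNA fragments resolved by capillary electrophoresis after RT-PCR. Transfected HepG2 cells dosed for 24 h; endogenous TF activity at TGFB1-linked cis element; gain or loss fitted relative to DMSO.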

[15] = target: Nuclear receptor subfamily 1 group I member 3 (Homo sapiens) (UniProt Q14994); assay: ATG_CAR_TRANS: Attagene TRANS-FACTORIAL HepG2 Assay for human Constitutive Androstane Receptor (CAR) (AID 2282969; active = hit-call score of the fitted dose curve at least 0.9, where 1 is the maximum;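 also: activators raise reporter mRNA above DMSO so AC50 marks induction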); details: HepG2 Attagene TRANS-FACTORIAL CAR reporter
How it was run: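 Signal is reporter mRNA induction relative to DMSO, measured 24 h after dosing by RT-PCR with fluorescent primer extension and capillary electrophoresis. Human HepG2 liver cells carried transiently transfected chimeric NR-Gal4/GAL4-UAS reporter constructs.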

[16] = target: Estrogen receptor (Homo sapiens) (UniProt P03372); assay: ATG_ERa_TRANS: Attagene TRANS-FACTORIAL HepG2 Assay for human Estrogen Receptor alpha (ERa) (AID 2282970; active = hit-call score of the fitted dose curve at least 0.9, where 1 is the maximum); details: HepG2 Attagene TRANS ERa GAL4 reporter, mRNA
How it was run: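 Signal derives from fluorescence of labelled reporter PCR fragments separated by capillary electrophoresis. HepG2 cells transiently carrying multiple GAL4-UAS reporter units were treated 24 hours, and induction above DMSO baseline was fitted as activity.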

[17] = target: Steroid hormone receptor ERR1 (Homo sapiens) (UniProt P11474); assay: ATG_ERRa_TRANS: Attagene TRANS-FACTORIAL HepG2 Assay for human Estrogen-Related Receptor alpha (ERRa) (AID 2282971; active = hit-call score of the fitted dose curve at least 0.9, where 1 is the maximum); details: HepG2 Attagene TRANS reporter, ERRa transactivation
How it was run: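 Signal gain relative to DMSO for an ERRa-Gal4 chimeric receptor, read as reporter mRNA by RT-PCR/capillary electrophoresis. Human HepG2 liver cells, transient multiplex reporter transfection, 24 h chemical exposure.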

[18] = ATG_M_19_TRANS: Attagene TRANS-FACTORIAL HepG2 Assay for M19 Transcription Factor (Internal Marker) (AID 2282974; active = hit-call score of the fitted dose curve at least 0.9, where 1 is the maximum); details: HepG2 Attagene TRANS-FACTORIAL M19 internal marker reporter
How it was run: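 24 h chemical exposure of transiently transfected HepG2 (MRTU library). RNA → oligo(dT) RT → PCR → 6-FAM labelling → HpaI cut → CE fluorescence. Positive-direction fit vs DMSO baseline; background internal-marker readout.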

[19] = target: Estrogen-related receptor gamma (Homo sapiens) (UniProt P62508); assay: ATG_ERRg_TRANS: Attagene TRANS-FACTORIAL HepG2 Assay for human Estrogen-Related Receptor gamma (ERRg) (AID 2282977; active = hit-call score of the fitted dose curve at least 0.9, where 1 is the maximum;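 also: hits increase reporter signal over DMSO so potencies reflect activators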); details: HepG2 Attagene TRANS reporter, ERRg transactivation
How it was run: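 Readout: fluorescent reporter-mRNA fragments resolved by capillary electrophoresis after RT-PCR and HpaI cut. Cells: transiently transfected HepG2 carrying GAL4-UAS reporters driven by exogenous NR-Gal4 chimeras, dosed 24 h. Activity fitted upward relative to DMSO baseline.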

Measured: AC50

Estrogen receptor (Homo sapiens), sequence (P03372 whole entry, looked up, the tested form may be a part): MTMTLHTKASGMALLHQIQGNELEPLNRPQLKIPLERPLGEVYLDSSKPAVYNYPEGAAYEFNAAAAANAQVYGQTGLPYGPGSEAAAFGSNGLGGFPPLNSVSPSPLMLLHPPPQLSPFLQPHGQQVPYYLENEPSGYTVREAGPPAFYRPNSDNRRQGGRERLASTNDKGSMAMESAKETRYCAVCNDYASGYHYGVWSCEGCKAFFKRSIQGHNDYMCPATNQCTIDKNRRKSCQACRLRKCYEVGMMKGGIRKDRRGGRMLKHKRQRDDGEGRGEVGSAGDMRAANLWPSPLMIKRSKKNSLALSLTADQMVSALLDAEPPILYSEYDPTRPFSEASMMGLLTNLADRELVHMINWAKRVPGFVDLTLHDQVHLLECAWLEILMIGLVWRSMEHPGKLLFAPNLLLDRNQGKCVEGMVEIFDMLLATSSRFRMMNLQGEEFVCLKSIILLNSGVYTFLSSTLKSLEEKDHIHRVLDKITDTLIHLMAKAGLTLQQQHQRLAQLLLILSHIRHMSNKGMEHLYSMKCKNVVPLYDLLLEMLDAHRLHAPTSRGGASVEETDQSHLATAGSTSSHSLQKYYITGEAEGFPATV
Signal transducer and activator of transcription 3 (Homo sapiens), sequence (P40763 whole entry, looked up): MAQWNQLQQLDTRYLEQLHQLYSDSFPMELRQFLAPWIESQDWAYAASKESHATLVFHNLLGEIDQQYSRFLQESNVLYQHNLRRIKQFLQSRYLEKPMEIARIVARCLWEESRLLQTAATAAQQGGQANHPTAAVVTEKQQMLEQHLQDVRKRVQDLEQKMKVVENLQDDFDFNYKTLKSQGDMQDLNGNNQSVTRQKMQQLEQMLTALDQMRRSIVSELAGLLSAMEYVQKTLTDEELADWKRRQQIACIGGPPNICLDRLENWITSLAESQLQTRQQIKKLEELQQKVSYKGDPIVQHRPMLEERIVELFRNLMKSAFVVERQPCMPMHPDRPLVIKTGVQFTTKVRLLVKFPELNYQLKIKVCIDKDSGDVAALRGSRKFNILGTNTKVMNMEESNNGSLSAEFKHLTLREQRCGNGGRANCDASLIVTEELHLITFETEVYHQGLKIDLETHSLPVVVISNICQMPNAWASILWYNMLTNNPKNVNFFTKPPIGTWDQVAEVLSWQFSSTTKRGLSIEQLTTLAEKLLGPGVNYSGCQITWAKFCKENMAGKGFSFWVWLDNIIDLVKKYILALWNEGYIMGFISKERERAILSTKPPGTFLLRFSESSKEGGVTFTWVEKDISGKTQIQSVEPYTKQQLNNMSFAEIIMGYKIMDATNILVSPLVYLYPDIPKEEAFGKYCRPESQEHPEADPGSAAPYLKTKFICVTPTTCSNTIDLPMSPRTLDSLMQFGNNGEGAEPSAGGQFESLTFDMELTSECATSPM
Transcription factor Sp1 (Homo sapiens), sequence (P08047 whole entry, looked up): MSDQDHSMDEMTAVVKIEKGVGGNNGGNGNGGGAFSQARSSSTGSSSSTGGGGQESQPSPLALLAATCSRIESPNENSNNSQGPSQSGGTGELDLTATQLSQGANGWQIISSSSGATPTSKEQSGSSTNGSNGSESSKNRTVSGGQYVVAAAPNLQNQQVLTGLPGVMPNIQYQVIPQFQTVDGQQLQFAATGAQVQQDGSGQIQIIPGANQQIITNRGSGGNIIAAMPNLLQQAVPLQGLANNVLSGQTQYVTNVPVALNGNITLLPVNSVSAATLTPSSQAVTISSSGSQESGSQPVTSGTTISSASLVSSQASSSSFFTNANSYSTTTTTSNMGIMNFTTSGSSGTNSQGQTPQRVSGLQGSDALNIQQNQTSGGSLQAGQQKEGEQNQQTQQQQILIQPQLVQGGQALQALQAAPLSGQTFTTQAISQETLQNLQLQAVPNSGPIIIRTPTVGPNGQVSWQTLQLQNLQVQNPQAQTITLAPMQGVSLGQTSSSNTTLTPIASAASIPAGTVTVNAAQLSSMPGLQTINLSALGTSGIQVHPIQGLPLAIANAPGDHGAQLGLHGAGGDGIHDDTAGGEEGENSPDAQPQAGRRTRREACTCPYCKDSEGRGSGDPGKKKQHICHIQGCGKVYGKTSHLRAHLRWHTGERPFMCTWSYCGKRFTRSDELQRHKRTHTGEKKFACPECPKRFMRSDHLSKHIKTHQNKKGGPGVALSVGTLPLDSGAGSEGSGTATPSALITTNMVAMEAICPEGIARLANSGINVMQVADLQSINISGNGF
X-box-binding protein 1 (Homo sapiens), sequence (P17861 whole entry, looked up): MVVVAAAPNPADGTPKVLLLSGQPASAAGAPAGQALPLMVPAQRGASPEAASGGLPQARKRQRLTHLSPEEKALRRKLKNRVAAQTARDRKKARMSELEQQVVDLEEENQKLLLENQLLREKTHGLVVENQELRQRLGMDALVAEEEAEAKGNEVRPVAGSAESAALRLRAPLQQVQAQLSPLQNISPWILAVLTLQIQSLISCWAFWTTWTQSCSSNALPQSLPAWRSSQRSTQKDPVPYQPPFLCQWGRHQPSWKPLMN
Paired box protein Pax-6 (Homo sapiens), sequence (P26367 whole entry, looked up): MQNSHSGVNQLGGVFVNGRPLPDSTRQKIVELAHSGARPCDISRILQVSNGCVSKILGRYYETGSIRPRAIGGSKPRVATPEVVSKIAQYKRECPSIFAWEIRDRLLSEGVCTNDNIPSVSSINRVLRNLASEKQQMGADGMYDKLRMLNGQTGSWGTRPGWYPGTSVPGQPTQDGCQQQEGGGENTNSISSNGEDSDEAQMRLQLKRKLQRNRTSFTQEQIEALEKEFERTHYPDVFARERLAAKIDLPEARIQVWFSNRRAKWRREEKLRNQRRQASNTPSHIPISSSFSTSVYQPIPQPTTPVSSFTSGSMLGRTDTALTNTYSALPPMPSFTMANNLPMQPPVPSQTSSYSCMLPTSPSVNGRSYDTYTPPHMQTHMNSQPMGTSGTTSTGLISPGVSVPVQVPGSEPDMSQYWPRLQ
Estrogen-related receptor gamma (Homo sapiens), sequence (P62508 whole entry, looked up, the tested form may be a part): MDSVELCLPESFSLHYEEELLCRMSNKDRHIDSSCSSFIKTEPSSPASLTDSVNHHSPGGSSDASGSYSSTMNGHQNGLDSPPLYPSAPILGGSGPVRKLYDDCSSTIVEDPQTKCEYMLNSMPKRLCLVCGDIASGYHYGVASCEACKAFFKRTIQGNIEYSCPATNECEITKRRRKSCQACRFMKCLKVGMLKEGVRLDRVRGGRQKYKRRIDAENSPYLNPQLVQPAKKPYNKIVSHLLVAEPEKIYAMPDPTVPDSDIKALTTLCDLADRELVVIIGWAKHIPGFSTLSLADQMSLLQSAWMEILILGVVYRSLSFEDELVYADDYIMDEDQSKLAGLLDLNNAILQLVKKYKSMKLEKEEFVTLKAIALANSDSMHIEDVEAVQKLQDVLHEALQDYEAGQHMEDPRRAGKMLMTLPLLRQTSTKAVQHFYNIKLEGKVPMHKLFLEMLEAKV
Steroid hormone receptor ERR1 (Homo sapiens), sequence (P11474 whole entry, looked up, the tested form may be a part): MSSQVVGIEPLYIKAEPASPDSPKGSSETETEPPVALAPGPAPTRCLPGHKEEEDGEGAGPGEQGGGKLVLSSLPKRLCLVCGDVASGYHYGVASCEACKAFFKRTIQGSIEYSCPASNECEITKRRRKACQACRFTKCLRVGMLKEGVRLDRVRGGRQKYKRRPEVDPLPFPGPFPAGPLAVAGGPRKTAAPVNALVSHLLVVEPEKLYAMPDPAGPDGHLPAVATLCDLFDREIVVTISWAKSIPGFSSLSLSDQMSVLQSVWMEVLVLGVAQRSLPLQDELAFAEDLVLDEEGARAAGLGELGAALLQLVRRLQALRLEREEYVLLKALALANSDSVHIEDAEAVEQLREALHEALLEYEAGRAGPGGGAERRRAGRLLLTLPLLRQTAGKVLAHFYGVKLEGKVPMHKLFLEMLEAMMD
Nuclear receptor subfamily 1 group I member 3 (Homo sapiens), sequence (Q14994 whole entry, looked up, the tested form may be a part): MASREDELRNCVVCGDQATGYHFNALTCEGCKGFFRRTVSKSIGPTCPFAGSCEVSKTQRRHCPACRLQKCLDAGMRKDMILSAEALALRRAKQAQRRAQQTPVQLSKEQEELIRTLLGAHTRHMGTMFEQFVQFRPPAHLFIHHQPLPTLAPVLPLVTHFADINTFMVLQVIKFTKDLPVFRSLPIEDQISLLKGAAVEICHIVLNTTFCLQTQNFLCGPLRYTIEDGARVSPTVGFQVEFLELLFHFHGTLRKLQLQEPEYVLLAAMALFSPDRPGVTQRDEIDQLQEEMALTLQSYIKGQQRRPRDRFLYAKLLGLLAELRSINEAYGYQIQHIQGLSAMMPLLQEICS

Cc1ccc(C2OC[C@@H]3OC(c4ccc(C)cc4)O[C@H]([C@H](O)CO)[C@@H]3O2)cc1 (some centres not stated)
active: [2] 12.9 µM
inactive: [1] | [3] | [4] | [5] | [6] | [7] | [8] | [9] | [10] | [11] | [12]

Nc1nc2ccccc2[nH]1
inactive: [1] | [2] | [4] | [13] | [5] | [7] | [8] | [9] | [14] | [10] | [15] | [16] | [11]

C[C@]12C=CC(=O)C=C1CC[C@@H]1[C@@H]2[C@@H](O)C[C@@]2(C)[C@H]1CC[C@]2(O)C(=O)CO
active: [2] 100 µM
inactive: [1] | [4] | [13] | [7] | [8] | [9] | [14] | [17] | [11] | [18] | [12] | [19]

FC(F)=C(F)OC(F)(F)C(F)(F)C(F)(F)F
inactive: [1] | [2] | [3] | [4] | [5] | [7] | [8] | [9] | [10] | [11] | [18] | [12]

CC(C)c1ccc2c(c1)CC[C@H]1[C@](C)(CN)CCC[C@]21C
active: [1] 6.4 µM | [4] 6.13 µM | [8] 5.65 µM | [10] 5.66 µM | [11] 5.24 µM
inactive: [2] | [13] | [5] | [6] | [7] | [9] | [16]

CC(C)=CCC[C@H](C)CCO
inactive: [1] | [2] | [4] | [13] | [5] | [6] | [8] | [9] | [14] | [16] | [11] | [12]

COCc1c(C(C)C)nc(C(C)C)c(/C=C/[C@@H](O)C[C@@H](O)CC(=O)O)c1-c1ccc(F)cc1
active: [2] 2.12 µM | [10] 2.34 µM
inactive: [1] | [4] | [13] | [5] | [6] | [7] | [8] | [9] | [14] | [11] | [18] | [12]

CCOC(=O)Cc1cccc2ccccc12
active: [2] 71.7 µM
inactive: [1] | [4] | [13] | [5] | [6] | [7] | [8] | [9] | [14] | [10] | [16] | [11] | [18] | [19]

CCOC(=O)[C@H](C)O
active: [2] 27.2 µM
inactive: [1] | [3] | [4] | [5] | [6] | [7] | [8] | [9] | [14] | [10] | [11] | [18] | [12]

Reference: PubChem BioAssay (EPA / NIEHS)
